Compound activity deposited in PubChem by National Center for Advancing Translational Sciences (NCATS).
D1 potentiator: human D1 dopamine receptor positive modulation; P21728; HEK293 TREx D1 cells, calcium flux, dopamine EC20 potentiation; potentiation, % at 10 µM; actives 0.036% (n = 360,000); AID 504651; in the data active = potentiation above about 30%; note: 0% is about no effect
D1 antag: antagonists of human D1 dopamine receptor. P21728. actives 3.2% (n = 360,000). activity change, negative = inhibition, % at 10 µM. AID 504652. HEK293 TREx D1 cells, calcium flux, dopamine EC80; active compounds read low; in the data active = activity change below about -30%; note: % is set by controls: 0 for no effect and ±100 for the full control effect
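Inducible Hek293 Trex D1 cells (tetracycline, overnight, 30 C). Calcium dye 30–90 min RT. Antagonist mode: EC80 dopamine added after 180 s compound read.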
TRHR PAM: allosteric enhancers of human TRH receptor. actives 0.66% (n = 360,000). AID 493056. enhancement, % at 2 µM. P34981. TRHR cells, fluo-8 calcium fluorescence, EC20 TRH enhancement; in the data active = enhancement above about 30%; note: 0% is about no effect
Target sequence (P34981 whole entry, looked up): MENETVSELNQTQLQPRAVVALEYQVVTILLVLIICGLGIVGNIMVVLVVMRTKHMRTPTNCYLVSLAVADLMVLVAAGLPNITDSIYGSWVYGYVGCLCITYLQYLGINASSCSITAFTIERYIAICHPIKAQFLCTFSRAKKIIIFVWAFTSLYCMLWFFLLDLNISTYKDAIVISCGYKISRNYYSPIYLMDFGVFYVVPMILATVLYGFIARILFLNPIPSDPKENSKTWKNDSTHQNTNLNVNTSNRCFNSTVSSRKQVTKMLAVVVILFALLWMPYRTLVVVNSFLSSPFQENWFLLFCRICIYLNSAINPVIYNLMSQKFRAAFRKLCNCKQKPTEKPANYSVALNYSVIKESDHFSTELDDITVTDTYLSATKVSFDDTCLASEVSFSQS
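Enhancer read-out: after compound pinning and an initial kinetic agonist-mode read, an EC20 of TRH (10 nM final) was injected and fluo-8 calcium signal (Ex 480/Em 530) followed at 1 s/cycle for 100 cycles in TRHR-expressing cells.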
D1 ag: human D1 receptor agonism; P21728; HEK293 T-REx D1 cells, calcium flux, agonist mode; activation, % at 2 µM; actives 1% (n = 360,000); AID 504660; note: 0% is about no effect
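Agonism was scored from calcium flux recorded over 180 s (1 read/s) after pintool compound addition, following a 10-cycle baseline. Cells were inducible force-coupled HEK293 TREx D1, plated overnight at 30 C and loaded with no-wash calcium dye.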
TRHR agonist: agonists of human TRH receptor | TRHR cells, calcium flux fluo-8, FDSS agonist mode | activation, % at 2 µM | actives 0.18% (n = 360,000); note: 0% is about no effect
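TRHR-expressing cells, plated overnight in medium with 10% serum, were loaded with fluo-8 calcium dye at room temperature. After a 10 s baseline, library compound was pin-added and calcium release was recorded kinetically (ex 480/em 530) as agonist response.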
An asterisk follows results filed as active; / = not tested or not shown; ! = not confirmed by another sample. Only some compounds are listed: those with a hit (about 4.6% of all), similar ones and a draw of the others. Cut-off read from the data, not from the text of the source, unless noted: active = activation above about 30%; inactive = the rest.

SMILES	D1 potentiator	D1 antag	TRHR PAM	D1 ag	TRHR agonist
Cn1c(/C=C(\C#N)C(N)=S)ccc1-c1ccc(Br)cc1	-10	-37*	10	1	-1
CCOC(=O)c1sc(NC(=O)CCN2C(=O)c3cccc([N+](=O)[O-])c3C2=O)c(C(=O)OCC)c1C	2	-33*	-4	2	0
CCOc1ccc2nc(N3CCC(C(=O)Nc4c(C)cccc4C)CC3)sc2c1	-2	-56*	6	-1	0
COc1ccc(C(=O)NCCNc2ccc([N+](=O)[O-])cc2)cc1	-4	/	0	-3	-2
O=C(NC(=S)N1CCCCC1)c1cccnc1	-7	-34*	-20	0	0
CC(C)NCCCOc1ccc(Cl)cc1Br	-10	-25	8	47*	0
OCCN1CCN(C(c2ccccc2Cl)c2sc3nc(-c4ccco4)nn3c2O)CC1 (stereo not given)	-1	/	-3	5	0
C=CCc1ccccc1OCC(O)CN1CCN(c2ccccc2F)CC1 (stereo not given)	-20	-61*	-4	7	1
O=C(CSc1oc(-c2ccco2)nc1S(=O)(=O)c1ccc(Br)cc1)c1ccccc1	0	1	-1	2	1
COc1ccc(C(=O)NCCOc2cccc(Oc3ccccc3)c2)cc1OC	-5	-44*	-3	15	2
CCOc1ccc(/C=C/c2nc(C#N)c(NC3CCCCC3)o2)cc1	0	-38*	-7	5	-1
Cc1ccc2nc(NC(=O)COC(=O)c3ccco3)sc2c1	-8	-6	2	1	0
O=C(O)c1cccnc1SCc1cccc(Cl)c1	-13	-40*!	-27	1	0
COc1ccc(CCNCc2ccccc2N2CCCC2)cc1	2	10	-5	1	-1
CC1CCc2c(sc3nc(-c4cc5cc(Br)ccc5oc4=O)[nH]c(=O)c23)C1 (stereo not given)	0	-3	1	1	0
CNC(=O)COc1coc(CN2CCN(C(=O)c3ccco3)CC2)cc1=O	-5	2	5	2	0
Cc1ccn2c(=O)cc(COc3ccc(NC(=O)COc4ccc(Cl)cc4)cc3)nc2c1	3	6	3	0	0
O=C(CN1C=NS(=O)(=O)c2ccc(C(F)(F)F)cc21)Nc1cccc(C(F)(F)F)c1	-2	8	3	7	0
Cc1cc2c(s1)c1cnn(Cc3c(F)ccc(F)c3Cl)c(=O)c1n2C	5	5	2	7	1
Cc1ccc(S(=O)(=O)N2CCOC2CNC(=O)C(=O)NCCN(C)C)cc1 (stereo not given)	7	10	37*	1	1
O=C(COc1ccc(F)cc1)NNC(=O)c1cc2ccccc2oc1=O	-9	-30*	-3	1	0
CCOC(=O)c1c(NC(=O)c2c(-c3ccccc3)noc2C)sc(C)c1-c1ccccc1	0	6	1	3	0
CCOC(=O)c1ccccc1NC(=O)COC(=O)C1CCN(S(=O)(=O)c2ccccc2C(=O)OC)CC1	-1	-1	0	10	1
COC(=O)c1ccc(OCC2c3cc(OC)c(OC)cc3CCN2C(=O)c2cccc(C)c2)cc1 (stereo not given)	-2	-33*	-4	3	0
CCc1cc2c(=O)c(-c3nc(C)cs3)coc2cc1OC(C)C(=O)NCCO (stereo not given)	-2	-33*	-6	0	0
SMILES	D1 potentiator	D1 antag	TRHR PAM	D1 ag	TRHR agonist
CN1CCN(C(=O)CCCN2C(=O)/C(=C/c3ccc(Cl)cc3)SC2=S)CC1	-13	-61*	5	10	1
Cc1cc2c(s1)c1cnn(Cc3c(F)ccc(C)c3F)c(=O)c1n2C	12	-24	4	0	0
Cc1cc(/C=C2\SC(=S)NC2=O)c(C)n1-c1cccc(O)c1	-1	1	-4	34*	4
COc1ccc(C(=O)NC2CC3CCCC(C2)N3CC(C)C)cc1 (stereo not given)	-12	5	2	4	1
CC1CC(C)CN(C(=O)C2CCN(S(=O)(=O)c3ccc4c(c3)CC(C)N4C(=O)C3CC3)CC2)C1 (stereo not given)	-11	-45*	-17	-1	-2
CCOC(=O)CN1CCC(c2cc(-c3ccc(Cl)cc3)n[nH]2)CC1	-6	-23	-2	13	3
Cc1cccc2cc(CN(Cc3ccco3)S(=O)(=O)c3ccc4c(c3)OCCO4)c(=O)[nH]c12	2	-51*	-3	3	0
CCN1CCN(CCCNC(=O)Cn2cc3c(n2)CCCC3)CC1	/	6	9	-2	-1
